# Experimental data: ChEMBL document CHEMBL4513216, “Probing the Open Global Health Chemical Diversity Library for Multistage-Active Starting Points for Next-Generation Antimalarials” (ACS Infect Dis, 2020)
# Among all 69,000 compounds or so, about 8,600 (12%) showed an effect of 50% or more. Shown is part of a subset that was picked to be rich in strong results.
# Test system: Plasmodium berghei
# Experiment: Screen against P. berghei liver stage (PbLuc), transformed with Luciferase, at 10uM
# Assay type: functional, HepG2
# Conditions: tested at 10 uM
row,Compound,INHIBITION [%]
1,CSCC[C@H](N)C(=O)NCc1cc2n(n1)CCCN(C(=O)N(C)C)C2,3.19
2,CC(Nc1cccc(CN2CCOC2=O)c1)C(=O)Nc1ccccc1 (stereo unspecified),35.4
3,c1cncc(OCC2CC3(CCN(CC4CC4)CC3)CO2)c1 (stereo unspecified),13.7
4,CCC(C)NC(=O)c1cc(Br)c2c(c1)OCCO2 (stereo unspecified),23.5
5,COc1ccc2[nH]cc(C(=O)N3C[C@@H](O)[C@H](N4CCOCC4)C3)c2c1,29.5
6,Cc1cnn(C2CCCN(C(=O)CCCOc3ccccc3F)C2)c1 (stereo unspecified),-27.8
7,O=C(c1ccc(=O)[nH]c1)N1CCC(Oc2cccc(C(F)(F)F)c2)CC1,50.1
8,CC(=O)NCC(=O)NCC1(O)CCN(c2cnccn2)C1 (stereo unspecified),42.25
9,CC(C)NC(=O)NCC1(COc2cnccn2)C[C@@H](O)[C@@H](O)C1 (stereo partly specified),45.2
10,CCN1CCN(C2CCN(Cc3nc(C)c(C)o3)CC2)C1=O,44.1
11,CC(C)NC(=O)CCNC(=O)CCc1cc(Br)cs1,-35.3
12,CC(C(=O)N1CCCN(Cc2cscn2)CC1)N1CCOCC1 (stereo unspecified),-4.3
13,CCn1c(-c2ccccc2)nn(CC(=O)NCCc2ccc(C)o2)c1=O,-19.1
14,Cn1c(CN2CCC(OCc3cccnc3)CC2)cc2ccccc21,56.2
15,CC(NCC1(N(C)C)CCOCC1)c1ccc(SC(F)F)cc1 (stereo unspecified),40.5
16,CSCC(=O)N1CCOC(c2nc(C)n[nH]2)C1 (stereo unspecified),36.8
17,Nc1cc(-c2cncnc2C2CCN(C(=O)c3ccccc3)C2)ccn1 (stereo unspecified),3.48
18,CC(=O)N(Cc1ccc(NCc2cnn(C(C)(C)C)c2)cc1)C(C)C,38.5
19,O=C(C1CC1)N1CCC(C(=O)N2CCC(c3ccc(F)cc3)C2)CC1 (stereo unspecified),61.9
20,Cc1ccccc1-n1ncc2c(=O)n(CCN3CCCCC3)cnc21,-51.1
21,Cc1c(C(=O)NCC(C)C)nnn1-c1cccc2c1CCN(C(C)C)C2,38
22,Cc1ccc(-c2ccc(C3CNCCO3)nc2)cc1 (stereo unspecified),91.6

row,Compound,INHIBITION [%]
1,COCCC(=O)N1CCCC1c1nc(O)cc(-c2ccccn2)n1 (stereo unspecified),35.2
2,CC[C@@]1(O)CCN(Cc2cc(C3CCCCC3)no2)C[C@H]1O,56.6
3,COc1ccc(OC)c(CNCc2c(C(C)C)nn(C)c2N(C)C)c1,30.08
4,Cc1cc(C(=O)N2CC[C@H]3[C@H]2CCN3S(C)(=O)=O)c(C)o1,39.4
5,CN(C)S(=O)(=O)c1ccc(CN2CCCC2c2ccsc2)o1 (stereo unspecified),-0.96
6,COCCN1CCN(C)C2(CCN(C(=O)c3ccnnc3)CC2)C1=O,39.4
7,CN1CCN(CCCN(C)S(=O)(=O)C2CCCCC2)CC1,43.2
8,CC(=O)Nc1ccc(CNC(=O)CNCc2nnc(C)o2)cc1,45.4
9,Cc1c[nH]nc1C1CCN(C(=O)Cn2cccn2)C1 (stereo unspecified),-9.32
10,Cc1ccc(C(=O)N(C)Cc2cscn2)c(=O)[nH]1,15
11,Cc1ccccc1OCC(O)C(=O)N1CCC2(CC1)CN(C)C(=O)O2 (stereo unspecified),39.6
12,Cc1nc2c(c(NCc3ccccc3)n1)CCN(C(=O)NC(C)C)CC2,66.1
13,O=C(Cc1cccc(F)c1)NC1CCCc2cn[nH]c21 (stereo unspecified),18.7
14,CNC(=O)CN1CCC(CN(C)Cc2ccncc2Cl)CC1,-22.1
15,Cc1nn(C)c2nc(N3CCNC(=O)C3Cc3ccccc3)sc12 (stereo unspecified),32.3
16,Cc1cc(NCCNc2cccnc2)nc(N)n1,36.8
17,CC(C)n1cc(S(=O)(=O)N2CCSCC2)cn1,-28.8
18,CNC(=O)C1CN(C(=O)c2cccnc2)CCN(S(C)(=O)=O)C1 (stereo unspecified),9.25
19,Cc1cccc(CC2COCCN(Cc3nccn3C)C2)n1 (stereo unspecified),26.3
20,CN1CCCN(C(=O)c2nc3c(o2)CN(S(C)(=O)=O)C3)CC1,41.2
21,COC(=O)COn1c(SC)nc2ccccc2c1=O,48
22,Cc1cc(C)c(OCC(=O)NS(=O)(=O)c2c(C)noc2C)c(C)c1,55.1

row,Compound,INHIBITION [%]
1,CNC(=O)C1(c2cnccn2)CCCN1C(=O)c1ccccc1F (stereo unspecified),13.5
2,CC(C)CN1CC(O)CN(S(=O)(=O)c2ccccc2)CC1=O (stereo unspecified),10.1
3,Cc1nn(C)cc1-c1ccnc(N(C)Cc2noc(C(C)C)n2)n1,-147
4,Cc1ncsc1CNc1cc(N2CCCC2CO)ncn1 (stereo unspecified),27.4
5,CC(C)OC(=O)N1C[C@@H]2CC[C@H]1CN(C(=O)c1ccccc1)C2,-63.6
6,Cc1cc(-c2nccs2)nc(C2CCN(Cc3ccncc3)CC2)n1,26.7
7,Cc1ccc(S(N)(=O)=O)cc1C(=O)NC1CCCN(C)C1 (stereo unspecified),3.46
8,Cc1cc(CNc2ccc3nc(C)sc3c2)no1,-4.33
9,CN1CCOC(CNCc2ccccc2OCc2ccccn2)C1 (stereo unspecified),-10.193
10,CO[C@@H]1CN(S(=O)(=O)c2cn(C)cn2)[C@@H]2CCCO[C@@H]21,-66.7
11,COC(=O)c1cccn1C1CCN(Cc2cnc3ccccn23)CC1,66.8
12,CC(=O)N1CCC(NCc2cccnc2N(C)Cc2ccccc2)CC1,6.31
13,CC(C)c1ncc(Cl)c(C(=O)N2CCN(C3CC3)CC2)n1,40.7
14,COCc1ccc(CNC(=O)C2=NN(c3ccccc3)C(=O)CN2)cc1,51.6
15,c1nc2n(c1CN1CCCC1)CCN(C1CCOCC1)CC2,80
16,Cc1ccccc1-n1cnc(Cl)c1CO,59.3
17,Cc1ccc(CNC2CCc3nc(C(C)C)nn3C2)o1 (stereo unspecified),-17.7
18,OCc1cn([C@@H]2c3ccccc3C3(CCNCC3)[C@H]2O)nn1,-76.9
19,CCn1c(CN2CCC(O)(c3ccc4c(c3)OCO4)CC2)cnc1SC,34.15
20,O=C(NCC1OCCc2cn(CC3CCOCC3)nc21)c1ccsc1 (stereo unspecified),49.3
21,CC1(C)OCC(CNC(=O)c2cnn(-c3cccc(Cl)c3Cl)c2N)O1 (stereo unspecified),-101
22,c1csc(CN2C[C@@H](n3cccn3)[C@H]3OCCC[C@H]32)c1,-2.41
